Measured values from PubChem BioAssay AID1273 (Columbia University Molecular Screening Center, 2008).
In all, about 130,000 compounds went through this assay and about 1,200 (0.92%) were called active.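 The calls were made as follows: active = inhibition above the mean plus 3 SD, with well images judged a real hit on visual review (cut at about 60% in these data, passing the limit was not always enough); inconclusive = inhibition over the cutoff but images rejected on review; inactive = inhibition not above the cutoff.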 What follows is part of a selection rich in actives, with near analogues and random picks from the rest.

Assay: inhibitors of insulin promoter-driven GFP, primary screen, imaging, TRM-6 cells (human fetal islet line), eGFP reporter, cell count (AID 1273;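 as to normalized cell count: cells exposed to compound for 48 h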)
Conditions: at 2 µM, reporter expression induced with tamoxifen; inhibition: stronger effect = higher value; normalized cell count: measured here: cell count, toxicity
In the case of `Cc1ccc2nc(Nc3ncc4c(n3)CC(C)(C)CC4=O)nc(C)c2c1`, the inhibition was -25% (inactive) and the normalized cell count was 96.8%. With `O=C(CSc1nnc(-c2cccs2)n1Cc1ccco1)c1ccc2c(c1)OCO2` the inhibition was 17.6% (inactive) and the normalized cell count was 96.9%. For `CC(Oc1ccc(Cl)cc1)C(=O)OCC(=O)Nc1ncc(Cl)cc1Cl` (stereo not drawn), the inhibition was 20% (inactive) and the normalized cell count was 100%. In the case of `CCOC(=O)c1ccccc1NC(=O)CSc1nc2ccccc2c(=O)[nH]1`, the inhibition was -83.3% (inactive) and the normalized cell count was 180%. In the case of `CCCN(CC(=O)Nc1ccc(OC)c(OC)c1)CC(=O)Nc1ccc(F)c(F)c1F`, the inhibition was -25% (inactive) and the normalized cell count was 134%. With `CC(C(=O)NC1CCCC1)N(c1ccc(Oc2ccccc2)cc1)S(C)(=O)=O` (stereo not drawn) the inhibition was -15.8% (inactive) and the normalized cell count was 67.6%. In the case of `Cc1cccc(C)c1NC(=O)C1(N(C(=O)c2ccccn2)c2ccc(O)cc2)CCCCC1`, the inhibition was 6.67% (inactive) and the normalized cell count was 38.5%. In the case of `CC(C)C(=O)NCc1cc(-c2ccc(Cl)cc2)no1`, the inhibition was 55% (inactive) and the normalized cell count was 86.2%. For `Cc1cnc(C(=O)OCC(=O)Nc2ccc(Cl)cc2Cl)cn1`, the inhibition was 81.5% (active) and the normalized cell count was 20%. In the case of `Cc1cc(C)c2c(n1)nn1c(N3CCN(c4cccc(Cl)c4)CC3)cc(C)nc21`, the inhibition was -82.8% (inactive) and the normalized cell count was 99.8%. For `Cc1ccc(OC(=O)c2cc3ccccc3o2)cc1`, the inhibition was -79.3% (inactive) and the normalized cell count was 174%. With `C/C(Cn1nnc2ccccc21)=N\OC(=O)c1cc(F)c(F)cc1Cl` the inhibition was -55% (inactive) and the normalized cell count was 99.6%. For `Cc1ccc(S(=O)(=O)N(C)C)cc1NC(=O)COC(=O)C1COc2ccccc2O1` (stereo not drawn), the inhibition was -44.4% (inactive) and the normalized cell count was 51.1%. In the case of `Cc1nnc(SCC(=O)N2CCN(c3ccccc3)CC2)n1-c1ccccc1`, the inhibition was -41% (inactive) and the normalized cell count was 117%. For `Cc1ccc(S(=O)(=O)c2ccc(Oc3ccccc3)cc2)cc1`, the inhibition was -87.1% (inactive) and the normalized cell count was 116%. For `COc1cc(C(=O)N[C@@H](C)C(=O)NCc2ccco2)cc(OC)c1OC`, the inhibition was 33.3% (inactive) and the normalized cell count was 166%. In the case of `Cc1cccc(N(C(=O)Cc2cccs2)C(C(=O)NC2CCCC2)c2ccsc2)c1` (stereo not drawn), the inhibition was -23.3% (inactive) and the normalized cell count was 119%. In the case of `COc1ccc(-c2cn3cccnc3n2)cc1`, the inhibition was 23.5% (inactive) and the normalized cell count was 80.6%. In the case of `COc1ccccc1C1=Nc2cccc3cccc(c23)N1`, the inhibition was -6.67% (inactive) and the normalized cell count was 113%. With `CN(C)CCNC(=O)/C(=C/c1cccc([N+](=O)[O-])c1)NC(=O)c1ccccc1` the inhibition was -14.3% (inactive) and the normalized cell count was 101%. For `COc1cc(OC)cc(-c2nnc(N(C)C(=O)c3ccncc3)s2)c1`, the inhibition was 36.4% (inactive) and the normalized cell count was 156%. With `Cc1c(Nc2nc3ccccc3nc2NS(=O)(=O)c2cccs2)c(=O)n(-c2ccccc2)n1C` the inhibition was 75% (active) and the normalized cell count was 38.1%. For `COCC(=O)Nc1ccc(Br)cc1`, the inhibition was 73.3% (active) and the normalized cell count was 43.9%. In the case of `CC1Cc2ccccc2N1S(=O)(=O)c1c(N)n(C)c(=O)n(C)c1=O` (stereo not drawn), the inhibition was -66.7% (inactive) and the normalized cell count was 73.2%. With `O=C(NNc1cc(Cl)ccc1Cl)c1cccnc1Cl` the inhibition was 11.1% (inactive) and the normalized cell count was 114%. With `O=C(Nc1ccc(N2CCN(C(=O)C3CC3)CC2)cc1)c1cccs1` the inhibition was 36.8% (inactive) and the normalized cell count was 132%. With `CC(O)c1cccc(NC(=O)Cc2cccc3ccccc23)c1` (stereo not drawn) the inhibition was -38.9% (inactive) and the normalized cell count was 41%. In the case of `Cc1cc(NC(=O)CSc2nc3ccccc3n2CC(C)C)no1`, the inhibition was -41.7% (inactive) and the normalized cell count was 96.4%. In the case of `CCSc1nnc(NC(=O)c2ccc(C)cc2)s1`, the inhibition was -38.7% (inactive) and the normalized cell count was 45.1%. In the case of `O=C(O)CSCC(=O)Nc1ccc(C(F)(F)F)cc1`, the inhibition was 29.4% (inactive) and the normalized cell count was 92.1%. With `COCCNC(=O)COc1ccccc1C` the inhibition was 20.8% (inactive) and the normalized cell count was 112%. With `CCOc1ccc(CCN2C(=O)c3cccnc3C2=O)cc1OCC` the inhibition was 68.4% (active) and the normalized cell count was 94.8%. For `COCCNC(=O)NC(=O)COC(=O)C1(c2ccc(Cl)cc2)CC1`, the inhibition was 38.9% (inactive) and the normalized cell count was 75.1%. For `CCc1ccc(NC(=O)c2ccc(Cn3cc([N+](=O)[O-])cn3)cc2)cc1`, the inhibition was 6.25% (inactive) and the normalized cell count was 63.8%. In the case of `Cc1ccsc1CNn1cnnc1SCc1ccccc1F`, the inhibition was 86.5% (active) and the normalized cell count was 28.9%. With `COc1cccc2cc(S(=O)(=O)c3ccc(C)cc3)/c(=N/NS(=O)(=O)c3ccc(C)cc3)oc12` the inhibition was 27.3% (inactive) and the normalized cell count was 139%. For `NC(=O)Cc1nc2scc(-c3ccc(Cl)cc3)c2c(=O)[nH]1`, the inhibition was 5.88% (inactive) and the normalized cell count was 114%. For `CCOc1ccc(CCNC(=O)CSc2cc(=O)n(C)c3ccc(Cl)cc23)cc1OCC`, the inhibition was -11.8% (inactive) and the normalized cell count was 144%. For `C1CC1Cc1noc(CN2CCN(CC3CC3)CC2)n1`, the inhibition was 0% (inactive) and the normalized cell count was 97.5%. In the case of `CCOC(=O)Cn1nnnc1C`, the inhibition was 26.7% (inactive) and the normalized cell count was 95.5%. With `COC(=O)C1=C(C)N(C)C(=S)NC1c1cc(OC)ccc1OC` (stereo not drawn) the inhibition was 23.1% (inactive) and the normalized cell count was 118%. With `Clc1ccc(-c2csc(-c3ccncc3)n2)cc1` the inhibition was -16.7% (inactive) and the normalized cell count was 49.8%. With `COc1cc(C(=O)Nc2nccs2)cc(OC)c1OC` the inhibition was -25.3% (inactive) and the normalized cell count was 97.1%. In the case of `COCCCNC(=S)NNC(=O)C(O)(c1ccccc1)c1ccccc1`, the inhibition was -89.5% (inactive) and the normalized cell count was 100%. In the case of `Cc1ccccc1NC(=O)c1nn(-c2ccc(F)c(F)c2)ccc1=O`, the inhibition was 25% (inactive) and the normalized cell count was 93.8%. In the case of `CCOC(=O)CSc1nc(C)cc2c1C(=O)OC2`, the inhibition was 28.6% (inactive) and the normalized cell count was 94.5%. For `COc1cc(NC(=O)COC(=O)c2cnc(C)cn2)c(C)cc1[N+](=O)[O-]`, the inhibition was 27.3% (inactive) and the normalized cell count was 90.4%. For `Cc1ccc(OCCCn2c(=O)oc3ccccc32)cc1`, the inhibition was -26.7% (inactive) and the normalized cell count was 84.1%. In the case of `O=c1[nH]c(CN2CCOCC2)nc2scc(-c3ccccc3)c12`, the inhibition was 25% (inactive) and the normalized cell count was 148%. With `Cc1ccc(N(C(=O)c2ccc(CN3CCOCC3)o2)C(C(=O)NCCC(C)C)c2cccs2)c(C)c1` (stereo not drawn) the inhibition was 8.11% (inactive) and the normalized cell count was 114%. For `COC(=O)c1cc(C)sc1NC(=O)CC1Nc2ccccc2NC1=O` (stereo not drawn), the inhibition was 40.5% (inactive) and the normalized cell count was 145%. For `CSCC(NS(=O)(=O)c1ccc(C)cc1)C(=O)O` (stereo not drawn), the inhibition was -387% (inactive) and the normalized cell count was 83.3%. For `CCC1(CC)NC(=O)N(Cc2nc3ccccc3s2)C1=O`, the inhibition was -16.7% (inactive) and the normalized cell count was 127%. In the case of `COc1ccc(OC)c(NC(=O)CCN2CCC(C)CC2)c1`, the inhibition was 34.2% (inactive) and the normalized cell count was 86.9%. For `C/C(=C\C(=O)c1ccccc1)Nc1cccc(O)c1`, the inhibition was -33.3% (inactive) and the normalized cell count was 193%. In the case of `CCN(CC)CCn1c2ccc(Cl)cc2c2nc(C)sc21`, the inhibition was 46.1% (inactive) and the normalized cell count was 78.6%. With `CCC(=O)N1CCC(C(N)=O)(N2CCCCC2)CC1` the inhibition was 33.3% (inactive) and the normalized cell count was 108%. For `Fc1ccccc1N=C1Nc2cccc3cccc1c23`, the inhibition was 88.9% (active) and the normalized cell count was 172%. For `Cc1cccc(N(C(=O)c2ccc(CN3CCOCC3)o2)C(C(=O)NC2CCCCC2)c2ccc(F)cc2)c1` (stereo not drawn), the inhibition was 87.5% (active) and the normalized cell count was 98.6%. With `Cc1nc2ccccc2cc1C(=O)N/N=C/c1ccc([N+](=O)[O-])cc1` the inhibition was 75% (active) and the normalized cell count was 81%. In the case of `Cc1ccc(Nc2nnc(SCc3ccccc3)s2)cc1`, the inhibition was 100% (active) and the normalized cell count was 9.38%. With `Cc1ccc(CNC(=O)C2CCCN2C(=O)NCc2ccccc2)cc1` (stereo not drawn) the inhibition was 59% (inactive) and the normalized cell count was 73.5%. In the case of `CC1CCN(CCC(=O)Nc2ccccc2)CC1`, the inhibition was 78.6% (active) and the normalized cell count was 39.9%. For `O=[N+]([O-])/C(N=Nc1ccccc1)=N\Nc1ccccc1`, the inhibition was 7.14% (inactive) and the normalized cell count was 142%. In the case of `CN(C)/C=C(/C(=O)c1ccccc1)S(=O)(=O)c1ccc(Cl)cc1`, the inhibition was -23.8% (inactive) and the normalized cell count was 70.5%. In the case of `CCc1nnc(NS(=O)(=O)c2ccc(NC(=S)NC(=O)c3cccs3)cc2)s1`, the inhibition was -11.1% (inactive) and the normalized cell count was 96.4%. In the case of `CC(Sc1nnnn1C)C(=O)NC(=O)NC1CCCCC1` (stereo not drawn), the inhibition was 36.4% (inactive) and the normalized cell count was 91.5%. In the case of `O=C(CNCc1ccc(Cl)cc1)Nc1cccc(C(=O)O)c1`, the inhibition was 38.5% (inactive) and the normalized cell count was 79.9%. For `CN(C)/C=C(/C(=O)c1ccccc1Cl)S(C)(=O)=O`, the inhibition was 75% (active) and the normalized cell count was 84.2%. In the case of `CCOC(=O)Cc1ncccc1C(=O)Nc1ccc(OC(F)(F)F)cc1`, the inhibition was 0% (inactive) and the normalized cell count was 62.2%. For `COc1ccc(C2CC(c3cccs3)=NN2C(=O)CSc2nncs2)cc1OC` (stereo not drawn), the inhibition was 66.7% (inactive) and the normalized cell count was 95.8%. In the case of `CN1CCN(C(=O)CCc2ncc(C(F)(F)F)cc2Cl)CC1`, the inhibition was 9.09% (inactive) and the normalized cell count was 150%. In the case of `Cc1ccc(SCC(=O)Nc2ccc3c(c2)OCCO3)cc1`, the inhibition was 20.6% (inactive) and the normalized cell count was 137%. In the case of `CCCCn1c(CN2CCN(CCO)CC2)nc2ccccc21`, the inhibition was -68.6% (inactive) and the normalized cell count was 100%. In the case of `Cc1cccc(N2CC(C)Cn3c2nc2c3c(=O)n(CC(=O)OCc3ccccc3)c(=O)n2C)c1` (stereo not drawn), the inhibition was 87.5% (active) and the normalized cell count was 63.7%. In the case of `CCOc1ccc(C(C)=O)cc1COC(=O)c1cnc(Cl)c(Cl)c1`, the inhibition was 83.3% (active) and the normalized cell count was 144%. For `O=[N+]([O-])c1ccc(N2CCN(S(=O)(=O)c3ccc4ccccc4c3)CC2)cc1NCc1ccco1`, the inhibition was -18.5% (inactive) and the normalized cell count was 121%. With `CCOC(=O)c1cc(C)sc1NC(=O)C1CCC1` the inhibition was 87.5% (active) and the normalized cell count was 161%. With `O=c1c(Cl)c(NC2CC2)cnn1-c1ccccc1` the inhibition was -85% (inactive) and the normalized cell count was 114%. In the case of `O=Cc1ccc(OCc2cn3ccccc3n2)cc1`, the inhibition was 36.4% (inactive) and the normalized cell count was 194%. For `COc1cc(NC(=O)c2cccs2)ccc1NC(=O)c1ccccc1Cl`, the inhibition was 20% (inactive) and the normalized cell count was 118%. For `Cc1ccc(CC(=O)Nc2cccc(C#N)c2)cc1`, the inhibition was -16.7% (inactive) and the normalized cell count was 153%. In the case of `Cc1ccc(NC(=O)CCN2CCc3ccccc3C2)cc1`, the inhibition was 28.6% (inactive) and the normalized cell count was 64.3%. For `Cc1ccc(O)c(-c2cc(C(=O)NCc3ccccc3)[nH]n2)c1`, the inhibition was 7.14% (inactive) and the normalized cell count was 81.6%.
